Screening data from PubChem BioAssay.
In the library only some 0.6% were active in any assay of this set; here they are far more common.
WNV NS2B-NS3 inh: WNV NS2B-NS3 proteinase inhibition; P06935; WNV NS2B-NS3 protease, fluorogenic substrate Ex360/Em465; stronger effect = lower value; z-score (no concentration beside the values); actives 0.18% (n = 65,000); AID 577; in the data active = z-score below about -3
Target sequence (P06935 1371-1501 limits assumed): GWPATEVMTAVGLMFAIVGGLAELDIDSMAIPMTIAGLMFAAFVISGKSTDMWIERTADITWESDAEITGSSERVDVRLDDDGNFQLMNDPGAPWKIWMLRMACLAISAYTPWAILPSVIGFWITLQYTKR
Target sequence (P06935 1502-1679 limits assumed): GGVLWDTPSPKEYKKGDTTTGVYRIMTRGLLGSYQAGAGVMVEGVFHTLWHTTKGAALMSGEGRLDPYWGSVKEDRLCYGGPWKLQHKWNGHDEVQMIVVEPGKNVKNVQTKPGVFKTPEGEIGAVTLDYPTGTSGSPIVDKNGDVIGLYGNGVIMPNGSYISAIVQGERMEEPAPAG
CD11b adhes enh: CD11b/CD18-fibrinogen binding enhancement; P05107+P11215; K562 CD11b/CD18 adhesion to fibrinogen, ATPlite luminescence; activation, % at 10 µM; actives 0.07% (n = 93,000); AID 1499;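 active = 10 µM primary screen giving 50% or more activity, confirmed by 40% or more on retest at that dose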
Mac1 fbg inh: blocks human CD11b/CD18 adhesion to fibrinogen. K562 CD11b/CD18 adhesion to fibrinogen, ATPlite luminescence; Mn2+ added to activate the integrin. inhibition, % at 10 µM. actives 0.54% (n = 93,000);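 active = primary inhibition of 50% or more at 10 µM, then 40% or more on retest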
Numbers without * were called inactive; . = no result shown.

SMILES | WNV NS2B-NS3 inh | CD11b adhes enh | Mac1 fbg inh
O=C(Nc1ccc2c(c1)OCCO2)c1coc2ccccc2c1=O | . | -6.3 | 51.7*
CCCCn1c(NC(=O)c2ccc(F)cc2)c(C#N)c2nc3ccccc3nc21 | -0.8 | . | .
O=c1c2ccccc2sc2ccc(Cl)cc12 | . | -2.8 | 15.6
COc1ccc(Nc2nc(N3CCCC3)c3ccccc3n2)cc1 | -0.89 | -8.8 | 99.4
O=C(COC(=O)C1CC1)NCc1ccccc1Cl | . | -1.5 | -3.1
CCCCOc1ccc(C(=O)NC)cc1 | -2.31 | 6.0 | -12.4
COc1ccc(C(=O)O/N=C(\C)c2ccccc2)cc1 | . | -5.9 | 28.8
COC(=O)C(Cc1ccc(OC(=O)c2ccc(C)cc2)cc1)N1Cc2ccccc2C1=O (configuration not stated) | . | -4.8 | 43.0
COc1ccc(/C=c2/sc3n(c2=O)C(c2ccccc2OC)C2=C(N=3)c3ccccc3CC2)cc1O (configuration not stated) | . | 169.1* | -13.7
Cc1ccc(S(=O)(=O)/N=C(/c2ccc(F)cc2)N2CCCCC2)cc1 | . | 7.7 | 9.1
CN(Cc1cccs1)c1ncnc2sccc12 | 0.29 | -7.5 | 88.6*
COc1ccc(Cc2nc(C(=O)Nc3ccccc3)cs2)cc1 | . | -6.6 | 88.3*
CC(=O)NCc1cn2c(C)csc2n1 | -0.72 | . | .
CCCn1c(SCc2cc(=O)oc3ccc4ccccc4c23)n[nH]c1=O | 1.91 | -3.9 | -12.9
O=C(/C=C/c1cnc2ccccc2n1)NC12CC3CC(CC(C3)C1)C2 | . | 0.6 | 14.0
CCOC(=O)c1sc(NC(=O)c2cccnc2)c(C#N)c1C | . | -9.3 | 63.4*
